This note sets out measurements from PubChem BioAssay AID781 (Emory University Molecular Libraries Screening Center, 2007).

About 1,600 (0.73%) of roughly 220,000 compounds were called active.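 Rule for the calls: active = inhibition above about 70% (limit read from the data); inactive = the rest.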 Only a selection was taken, and actives are over-represented in it overall.

Chain of 14-3-3 protein zeta/delta (Bos taurus) (P63103 whole entry, looked up): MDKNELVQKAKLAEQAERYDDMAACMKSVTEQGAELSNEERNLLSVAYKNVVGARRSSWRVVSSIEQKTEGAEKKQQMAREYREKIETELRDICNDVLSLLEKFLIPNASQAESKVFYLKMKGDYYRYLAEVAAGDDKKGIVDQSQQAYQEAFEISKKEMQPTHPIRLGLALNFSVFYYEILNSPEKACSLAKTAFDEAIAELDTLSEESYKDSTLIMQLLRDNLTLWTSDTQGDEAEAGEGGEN

The assay has as its target 14-3-3 protein zeta/delta (Bos taurus) (UniProt P63103). Briefly: disruptors of 14-3-3 zeta phospho-Bad complex – biochemical, TR-FRET, bovine 14-3-3 zeta, primary screen (AID 781).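 Note: 0% = full 14-3-3 plus peptide FRET controls and 100% = background without 14-3-3.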 To be noted: TR-FRET 14-3-3zeta/Dy647-pBad peptide displacement, 1 h; at 21.7 µM; hits give high values. In general terms: TR-FRET usually uses a lanthanide donor and a delayed reading to cut background.
For orientation: inhibition means the drop in the measured response relative to a control, in per cent. As to `COc1ccc(N2CCN(Cc3nnc(-c4ccccc4)o3)CC2)cc1`, the inhibition was -10.5% (inactive).

Take `O=C(CCc1ccccc1)NCc1cccnc1`: the inhibition was -1.29% (inactive). The result for `N#Cc1ccc(C(=O)Nc2nc(-c3cccs3)c(C(=O)C(F)(F)F)s2)cc1` reads 3.51% (inactive); that for `C=CCn1c(N)c(S(=O)(=O)c2cccs2)c2nc3ccccc3nc21`, -4.17% (inactive); that for `CN(C)CCCNC(=S)NCc1ccc(Cl)cc1`, -10.2% (inactive).

On to `Nc1ccc2nc3c(=O)[nH]c(=S)[nH]c3nc2c1`, for which the inhibition was 83.5% (active). To `O=C(N/N=C/c1ccco1)c1csc2c1CCCC2` belongs -2.18% (inactive); to `N/C(=N\OC(=O)COc1ccc([N+](=O)[O-])cc1)c1ccc(Br)cc1`, 2.68% (inactive); to `CNc1ccc(NC(C)=O)cc1[N+](=O)[O-]`, 5.82% (inactive). Regarding `CC(O)CN(Cc1ccc(Cl)cc1)CC(C)O` (configuration not stated), the inhibition is 85.5% (active). To `Brc1ccc2c(c1)[C@H]1OCC[C@H]1[C@@H](c1cccs1)N2` belongs 4.8% (inactive). The result for `O=C(NNC(=S)NC1CC2CCC1C2)c1ccc(Cl)cc1` (configuration not stated) reads -16.9% (inactive). Consider `Cn1cc(/C=C/C(=O)N2CCCC(C(=O)c3ccc(C(F)(F)F)cc3)C2)cn1` (configuration not stated), for which the inhibition is -7.47% (inactive). The result for `COc1ccc(-c2csc(Cc3nc(O)cs3)n2)cc1` reads -15.6% (inactive).

For `COc1ccc(-c2c(C(C)=O)c(C)nc3sc4c(=O)n(-c5ccc(C)cc5)nnc4c23)cc1`, the inhibition is 81.2% (active).

As for `Cc1cccc(N2CCN(C(=O)/C=C/c3ccco3)CC2)c1C`, the inhibition is -4.76% (inactive). The result for `O=C(CN1CCN(C2CCCCC2)CC1)Nc1ccccc1N1CCCCC1` reads 72.6% (active). To `COc1ccccc1CNCc1cccs1` belongs 0.7% (inactive); to `CN(C)N=Nc1ccc2nc[nH]c2c1`, -55.4% (inactive); to `CC1CCC2(CC1)NC(=O)N(CC(=O)c1cccn1C)C2=O` (configuration not stated), 73.9% (active).

Consider `C/C=C(/C)C(=O)Nc1cccc(C2=NOC3(C2)C[C@@H](C(N)=O)N(C(=O)C2(C)CC2)C3)c1` (some centres not stated), for which the inhibition is -2.68% (inactive). For the molecule `O=C(NCc1cccnc1)c1cnc2ccccc2n1`, the inhibition was 13.6% (inactive). Regarding `Oc1ccc2ccccc2c1C=Nc1ccccc1`, the inhibition was 4.91% (inactive). The result for `CCC1CO/C(=C(\C(=C(Cl)Cl)N2CCOCC2)[N+](=O)[O-])N1` (configuration not stated) reads 93.7% (active); that for `O=C(NNc1cc(Cl)cc(Cl)c1)c1c(F)cccc1Cl`, -1.3% (inactive); that for `CN(c1ccccc1)S(=O)(=O)c1cc(C(=O)Nc2nc3ccccc3[nH]2)ccc1Cl`, 1.7% (inactive). To `Cc1ccccc1NC(=O)CNc1ccccc1N1CCCCC1` belongs -11.4% (inactive); to `COc1ccccc1CNC(=O)C1CCN(S(C)(=O)=O)CC1`, 74% (active).

Consider `O=C1CCCC(O)=C1N=Nc1ccc2ncsc2c1`, for which the inhibition is 3.62% (inactive). The result for `COC(=O)CNC(=O)c1ccc2c(c1)S(=O)(=O)c1ccccc1C2=O` reads 2.96% (inactive); that for `CC(Sc1nc2c([nH]c3ccccc32)c(=O)n1C)c1ccccc1` (configuration not stated), 98.1% (active). The result for `COc1ccccc1/C=C/C=N/NC(=O)CN1CCN(Cc2ccccc2)CC1` reads -5.86% (inactive); that for `COCn1c(COc2ccccc2)nc2ccccc21`, 0.06% (inactive). To `CCN(CC)CCNCC(=O)Nc1ccc(Oc2ccccc2)cc1` belongs 20.5% (inactive); to `O=C(Nc1ccncc1)c1cc(-c2ccccn2)nc2ccc(Br)cc12`, 44.9% (inactive); to `Cc1[nH]nc(SCC(=O)NCC(C)C)c1[N+](=O)[O-]`, 94% (active). Consider `Cn1nnnc1SCc1cc(=O)[nH]c2ccccc12`, for which the inhibition is 8.32% (inactive). To `O=C1c2ccccc2NC(c2ccccn2)N1NS(=O)(=O)c1ccccc1` (configuration not stated) belongs 5.35% (inactive). Take `CCC(Oc1ccccc1)C(=O)NCc1cccnc1` (configuration not stated): the inhibition is -2.17% (inactive).

In the case of `CC(=O)Nc1ccc(S(=O)(=O)NC2(C(F)(F)F)C(=O)NC(C)=C2C#N)cc1` (configuration not stated), the inhibition is -3.08% (inactive).

As to `COc1ccc(C(=O)Nc2cccnc2)cc1C(=O)Nc1cccnc1`, the inhibition is 2.89% (inactive). To `CSc1n[nH]c(=S)n1N` belongs -10% (inactive). For `N#Cc1ccc(C(c2nnnn2CCc2ccccc2)N2CCCCCC2)cc1` (configuration not stated), the inhibition was 4.83% (inactive). To `COc1cccc(CNCCc2c[nH]c3ccccc23)c1OCc1ccccc1F` belongs 29.9% (inactive); to `O=c1c(-c2ccccc2)coc2cc(O)ccc12`, 4.45% (inactive); to `O=C(COc1ccccc1)NCCc1nc2ccccc2[nH]1`, -2.28% (inactive). As for `O=C(NC(=S)N1CCN(Cc2ccccc2)CC1)c1ccccc1`, the inhibition was -19.4% (inactive).

As for `O=c1cc(CO)oc(C(Nc2cccc(C(F)(F)F)c2)c2ccccn2)c1O` (configuration not stated), the inhibition was 2.47% (inactive). To `COCCCNC(=S)N(Cc1ccccc1)Cc1ccc(F)cc1` belongs -1.09% (inactive). The result for `CC(C)Cn1c(N)c(C(=O)NCc2cccs2)c2nc3ccccc3nc21` reads 6.16% (inactive); that for `COc1ccc(-c2nc3n(c2Br)CCC3)cc1`, 73.6% (active).

Turning to `O=C(Nc1cccnc1)c1cc2cc(Br)ccc2oc1=O`, the inhibition is 82.5% (active). To `Cn1c(N)c(C(=O)COC(=O)c2ccccc2NCc2ccco2)c(=O)n(C)c1=O` belongs 0.84% (inactive). To `O=C(Nc1ccccc1Cl)c1ccccc1S(=O)(=O)c1ccccc1[N+](=O)[O-]` belongs 5.14% (inactive); to `Cc1ccc(C(C)NC(=O)Cn2nc(C)c([N+](=O)[O-])c2C)cc1` (configuration not stated), 5.36% (inactive); to `Cc1ccc(C(=O)/C=C/Nc2ccc(S(=O)(=O)Nc3onc(C)c3C)cc2)cc1`, -24.4% (inactive). Consider `COCCCNCC(=O)Nc1sc(C)c(C)c1C(=O)OC`, for which the inhibition is 78.7% (active). To `S=C(Nc1ccc2c(c1)OCO2)N1CCCC1` belongs -2.2% (inactive); to `Nc1nc(SCC(=O)N2CCN(S(=O)(=O)c3ccc(Cl)cc3)CC2)n[nH]1`, -16.8% (inactive); to `CCCc1nc(-c2cc3cc(C)ccc3[nH]c2=O)no1`, -0.29% (inactive). Regarding `COc1ccccc1N1CCN(Cc2ccc(OC)c3ccccc23)CC1`, the inhibition was 37.2% (inactive). The result for `COc1ccc(-n2nc(C(=O)Nc3cc(OC)c(OC)c(OC)c3)c3ccccc3c2=O)c(OC)c1` reads 2.29% (inactive). The result for `COc1ccc(C(=O)O/N=C(\N)Cc2ccc(Cl)cc2Cl)cc1OC` reads -16.2% (inactive); that for `CCOC(=O)c1c(NC(=O)c2cccs2)sc(C)c1C`, 10.5% (inactive).

Take `COc1ccc(CCn2nnnc2C(c2ccccc2)N2CCN(C)CC2)cc1OC` (configuration not stated): the inhibition is 82.9% (active). On to `CCOC(=O)N1CCN(CC(=O)n2c(C)c(C)c3ccccc32)CC1`, for which the inhibition is 71.6% (active). `CCc1ccccc1NC(=O)CN(C)C(=O)COc1ccc(C)nc1[N+](=O)[O-]`: the inhibition was -17.4% (inactive). To `COc1ccc(-n2nnc3c(=O)n(CC(=O)OCc4ccccc4)cnc32)cc1` belongs 7.97% (inactive); to `CC(C)CNC(=O)COC(=O)/C=C/c1ccccc1[N+](=O)[O-]`, -3.85% (inactive); to `Cc1cc2nc3c(=O)n(Cc4ccccc4)c(=O)[nH]c3nc2cc1N`, -0.29% (inactive). To `OCCN(Cc1ccccc1)Cc1ccc(Cl)cc1` belongs 42.7% (inactive); to `O=C(NCC(c1cccs1)N1CCOCC1)c1cc(-c2ccccn2)nc2ccccc12` (configuration not stated), 1.32% (inactive). On to `O=C(Nc1ccc([N+](=O)[O-])cc1)C1(c2ccccc2)CCOCC1`, for which the inhibition is -1.28% (inactive).

As to `COc1cc(NC(=S)NCCSc2ccc(C)cc2)cc(OC)c1`, the inhibition is -12.2% (inactive). To `CC(=O)NNC1=Nc2ccccc2N(C)C(C)C1` (configuration not stated) belongs -5.76% (inactive); to `CC(C)c1cc(C(=O)O)n[nH]1`, 65.1% (inactive); to `CCCN(CCC)S(=O)(=O)c1ccc(C(=O)N2CC3CCC(CC3)C2)cc1`, -3.48% (inactive). To `Brc1cccc(-c2nnc3n2CCC3)c1` belongs -2.99% (inactive); to `NC(N)=N/N=C/c1ccc(OCc2ccc(Cl)cc2Cl)cc1`, 98.2% [fluorescence artefact?] (active); to `Cc1oc2nc(SCC(=O)Nc3ccc(S(N)(=O)=O)cc3)nc(NC(=O)c3ccccc3)c2c1C`, -6.33% (inactive). To `COc1ccc(OC(C)C(=O)NCCc2nc3ccccc3[nH]2)cc1` (configuration not stated) belongs 4.28% (inactive); to `Cc1ccnc(NS(=O)(=O)c2ccc(NC(=O)c3ccc(S(=O)(=O)N(C)C)cc3)cc2)n1`, -9.02% (inactive); to `CN(CC(=O)N1CCN(c2ccccc2)CC1)S(=O)(=O)c1cccs1`, -17.7% (inactive).

Take `N/C(=N\OC(=O)Cc1ccccc1[N+](=O)[O-])c1ccc(Br)cc1`: the inhibition was 93.1% (active). To `CCN(CC)CC(=O)Nc1sc2c(c1C(=O)c1ccccc1C)CCC2` belongs -10.9% (inactive); to `Cc1ccc2nc(NCCCNC(=O)c3cnccn3)c(C#N)cc2c1`, 70.8% (active). With `COc1ccc(CC(=O)NCC(=O)N/N=C/c2cc(Br)ccc2OC)cc1`, the inhibition is -0.33% (inactive).

On to `COC(=O)c1cc(NC(=O)CN2CCN(C(C)=O)CC2)cc(C(=O)OC)c1`, for which the inhibition was -3.76% (inactive). As to `Cc1nc(SCC(=O)Nc2cc(C)on2)c2c3c(sc2n1)CCCC3`, the inhibition is -9.48% (inactive). The result for `Cc1nn(CC2CC2)c(=O)n1N(C)c1ncc(C(F)(F)F)cc1Cl` reads -11.7% (inactive); that for `O=C(COc1ccc(/C=N/NC(=O)c2ccc(O)cc2)cc1)Nc1ccc([N+](=O)[O-])cc1`, 74.2% [fluorescence artefact?] (active); that for `CCOc1ccc(N=C2SC(C(=O)O)CC(=O)N2C)cc1` (configuration not stated), 13.2% (inactive).
